Laboratory results: the supplement of paper PMC6555819

Assays:
Assay in all cases: PBM binding z-score (relative to random genomic background probes); higher = stronger binding; sequences stand for … in GC…GCGATTGACAGCGTAGAATGAAGG
[1] = test system: FXR:RXRa (NR concentration 270 nM, RXRa partner concentration 90 nM)
Outline: (§1)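 The probes on custom Agilent 4×180K protein-binding microarrays were double-stranded, with 34-nt variable regions bearing direct-repeat seeds, single-nucleotide variants, half-site ablations and random human genomic background sequences. Incubation lasted 1 h with ligand-free nuclear receptor dimers in PBS pH 7.4, 2% milk, 0.02% Triton X-100, 1 mM DTT, 0.2 mg/mL BSA and 0.4 mg/ml salmon testes DNA. Antibodies against each partner (one per run) detected bound dimers, and fluorescence scans were regression-normalized. Binding z-scores take the random background probes as reference.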

[2] = test system: LXRa:RXRa (NR concentration 270 nM, RXRa partner concentration 90 nM)
Outline: as §1

[3] = test system: LXRa homodimer (NR concentration 270 nM)
Outline: as §1

[4] = test system: LXRb:RXRa (NR concentration 270 nM, RXRa partner concentration 90 nM)
Outline: as §1

[5] = test system: LXRb homodimer (NR concentration 270 nM)
Outline: as §1

[6] = test system: PPARa:RXRa (NR concentration 270 nM, RXRa partner concentration 90 nM)
Outline: as §1

[7] = test system: PPARg:RXRa (NR concentration 180 nM, RXRa partner concentration 90 nM)
Outline: as §1

[8] = test system: PPARg:RXRa 270nM:90nM, anti-RXR (NR concentration 270 nM, RXRa partner concentration 90 nM)
Outline: as §1

[9] = test system: PPARg:RXRa 30nM:10nM, anti-RXR (NR concentration 30 nM, RXRa partner concentration 10 nM)
Outline: as §1

[10] = test system: PPARg:RXRa 90nM:30nM, anti-RXR (NR concentration 90 nM, RXRa partner concentration 30 nM)
Outline: as §1

[11] = test system: PPARg:RXRa DBDmut IVT, anti-RXR (DBD mutation: RXRa K156A/R161A, NR concentration 270 nM, RXRa partner concentration 90 nM)
Outline: as §1

[12] = test system: PPARg:RXRa IVT, anti-PPARg (NR concentration 270 nM, RXRa partner concentration 90 nM)
Outline: as §1

[13] = test system: PPARg DBDmut:RXRa IVT, anti-PPARg (DBD mutation: PPARg1 K132A/R137A, NR concentration 270 nM, RXRa partner concentration 90 nM)
Outline: as §1

[14] = test system: PPARg DBDmut IVT, anti-PPARg (DBD mutation: PPARg1 K132A/R137A, NR concentration 270 nM)
Outline: as §1

[15] = test system: PPARg homodimer (NR concentration 180 nM)
Outline: as §1

[16] = test system: PXR:RXRa (NR concentration 270 nM, RXRa partner concentration 90 nM)
Outline: as §1

[17] = test system: PXR homodimer (NR concentration 270 nM)
Outline: as §1

[18] = test system: RARa:RXR (NR concentration 270 nM, RXRa partner concentration 90 nM)
Outline: as §1

[19] = test system: RARa homodimer (NR concentration 270 nM)
Outline: as §1

[20] = test system: RARb:RXRa (NR concentration 270 nM, RXRa partner concentration 90 nM)
Outline: as §1

Sequence | PBM binding z-score [1] | PBM binding z-score [2] | PBM binding z-score [3] | PBM binding z-score [4] | PBM binding z-score [5] | PBM binding z-score [6] | PBM binding z-score [7] | PBM binding z-score [8] | PBM binding z-score [9] | PBM binding z-score [10] | PBM binding z-score [11] | PBM binding z-score [12] | PBM binding z-score [13] | PBM binding z-score [14] | PBM binding z-score [15] | PBM binding z-score [16] | PBM binding z-score [17] | PBM binding z-score [18] | PBM binding z-score [19] | PBM binding z-score [20]
AGAATGAGGTTATACGTAGATCAGAGAAGAAAGT | 2.4 | 1.86 | 0.0397 | 1.57 | 0.2 | 3.2 | 2.36 | 2.1 | 0.792 | 1.45 | 3.8 | 2.41 | 0.986 | 0.988 | 1.35 | 1.1 | 0.455 | 1.51 | 0.376 | 1.38
CCGACAGGGGCAAGGTTACCATAACGCACAGCCA | 0.485 | 0.975 | -0.0477 | 0.737 | -0.848 | 1.49 | 1.32 | 0.765 | 0.0629 | 0.378 | -0.0279 | 0.0813 | -0.56 | -0.66 | 0.577 | 0.585 | 0.0826 | 1.26 | 0.048 | 2.1
TACCCTAGGTCAGATCGGGCCAGTATACGCTATA | 2.3 | 4.7 | 5.49 | 2.57 | 2.46 | 1.98 | 1.12 | 1.34 | 0.45 | 1.33 | 0.709 | 2.17 | 0.146 | -0.236 | 0.849 | 1.37 | -0.0848 | 1.8 | 0.123 | 3.19
CAAACTAGGTCAAGAGGACAAAGTCCGCTTCCCG | 3.92 | 2.83 | 1.1 | 1.67 | 0.143 | 4.69 | 7.86 | 6.69 | 4.57 | 6.62 | 8.17 | 8.27 | 2.16 | 2.91 | 1.84 | 1.37 | 0.291 | 2.12 | 0.947 | 4.37
ATCGATAGGTCGAGGTGAGTATAGAGAAAGGGAA | 0.48 | 0.636 | -0.293 | 0.566 | -0.118 | 2.02 | 0.873 | 0.711 | 0.245 | 0.369 | -0.366 | 1.03 | 0.292 | 0.326 | 0.276 | 0.415 | -0.0359 | 0.853 | 0.359 | 1.94
CATACAGGCTCAGCTAGGCCAGAGTAGGGACGGC | -0.48 | -0.677 | -0.674 | -1.16 | -0.846 | -0.795 | 0.181 | -0.549 | -0.529 | -0.694 | -0.65 | -0.492 | 0.0955 | -0.224 | 0.112 | -0.899 | -0.356 | -0.727 | -0.19 | -0.283
CAAACTAGGTCAAAGGGCAAAGTCGAGCCAACCA | 6.12 | 5.04 | 1.25 | 4.01 | 0.969 | 6.94 | 12.9 | 10.6 | 11 | 11.7 | 8.37 | 8.59 | 2.1 | 1.17 | 2.46 | 4.09 | 0.769 | 6.57 | 0.986 | 4.51
TCTGCTATGTCAGTTGGTCAGCTAACGAGCTGCC | -0.167 | -0.237 | -1.15 | -0.392 | -0.0439 | -0.108 | -0.623 | 0.446 | 0.854 | 0.78 | 0.621 | 0.807 | -0.394 | 0.0922 | -0.53 | -0.0982 | -1.36 | -0.0374 | -1.02 | 0.481
TCATATAGGTAAACGGGTGAAAGTCCGTAAGTTA | 0.647 | 0.398 | 0.0709 | 0.834 | -0.231 | 2.29 | 2.73 | 3.65 | 3.72 | 3.68 | 4.54 | 4.35 | 1.22 | 1.51 | 0.689 | 0.621 | 0.241 | 0.612 | 0.587 | 0.567
GCCGCTAGGTCAACTGATGGTCAGCTAAAGCTCG | 3.97 | 3.16 | 0.212 | 1.89 | -0.472 | 3.71 | 2.44 | 3.07 | 0.658 | 1.82 | 4.39 | 3.8 | -0.418 | -0.213 | 1.56 | 1.55 | -0.4 | 3.04 | 0.102 | 4.35
GCTTCTAGGTCAGGTTGGTCAGCTAACGGGTACG | 1.94 | 1.19 | -0.092 | 1.17 | 1.34 | 2.57 | 3.16 | 3.17 | 0.647 | 2.22 | 6.57 | 5.9 | 1.46 | 0.392 | 1.61 | 0.562 | 0.241 | 1.26 | 0.169 | 3.53
CCTTGCGGGTCACTCCAGGTTATAGCATCGGAGT | 4.22 | 7.4 | 1.24 | 4.85 | -0.435 | 4.25 | 4.41 | 4.41 | 1.34 | 3.35 | 4.56 | 4.95 | 0.399 | 0.356 | 1.54 | 4.59 | 0.258 | 3.14 | 0.115 | 3.11
TCATATAGGTAAAAGGTGCAAGTCGGTGTGGTAA | 1.29 | 1.09 | 0.188 | 1.25 | 0.0143 | 3.34 | 5.37 | 5.97 | 5.85 | 6.52 | 4.71 | 3.76 | 0.923 | 0.831 | 1.63 | 0.954 | 0.487 | 0.733 | 1.23 | 0.917
CAGCCTAGGTCAGGGCCAGTAGAGGAGGAACGTT | 1.51 | 0.675 | -0.538 | 0.358 | -1.25 | 1.97 | 0.595 | 0.833 | -0.754 | 0.0745 | 1.54 | 1.51 | -1.47 | -0.919 | 1.22 | -0.278 | -0.736 | 0.769 | -0.574 | 3.42
ATCGAAAAGTCGTGAGGTGAGTATACAGAAAGGC | 0.379 | 0.127 | -0.461 | -0.0752 | -0.13 | 0.351 | 0.623 | -0.104 | 0.404 | 0.0436 | -0.639 | 0.331 | 0.929 | 1 | 0.473 | 0.0533 | -0.117 | 0.486 | 0.556 | 0.552
CTCGAAAGGTCGGTTGAGGTGAGTATACGGATAA | 2.05 | 1.7 | -0.0944 | 1.35 | -0.0787 | 2.63 | 0.61 | 1.18 | -0.156 | 0.663 | -0.0424 | 0.699 | 0.597 | -0.651 | 0.927 | 3.19 | -0.354 | 3.13 | 0.103 | 2.98
CCGACTGGGGCAGAAAGGTTACCAAACCATCCGG | 0.151 | 0.796 | -0.38 | 1.02 | -0.812 | 2.22 | 1.48 | 2.84 | 0.501 | 2.07 | 1.37 | 1.71 | -0.76 | -0.56 | 0.448 | 0.803 | -0.532 | 1.58 | -0.491 | 1.86
CGAACTAGGTCAATGACAGGACAGTGAATAGTAA | 2.8 | 2.36 | 0.289 | 1.59 | 0.0362 | 4.34 | 7.1 | 6.02 | 3.52 | 5.51 | 8.25 | 7.96 | 1.69 | 1.41 | 1.62 | 1.12 | -0.0371 | 1.75 | 0.354 | 3.64
CAACCTAGGTCAAGGTCAAAGTCGGTTTGTGCCA | 6.38 | 5.56 | 3.63 | 4.92 | 1.07 | 5.51 | 5.92 | 5.74 | 2.75 | 4.69 | 4.85 | 5.78 | -0.338 | 0.164 | 3.33 | 5.19 | 1.48 | 5.29 | 0.703 | 5.17
